Screens (PubChem)
Rows were chosen to be rich in hits. Some 13% of all compounds tested hit in one or more screens of this group.
Pf growth 48h: P. falciparum growth inhibition at 48 hours (one generation) | P. falciparum luciferase growth in erythrocytes, 48 h | Potency, µM (titrated, usually from 28.7 µM), for the others: top-dose activity change, negative = inhibition, actives largely listed as inhibitors | 310,000 compounds, 5.9% hits | AID 504832; also: potency is read from the fitted curve at half-maximal effect
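Luciferase-expressing parasites in RBCs, 2% Hct / 0.1% parasitemia final; RPMI 1640 + 0.5% Albumax; 37 C, 5% CO2, one generation; luminescence read-out, lower signal = inhibition.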
HCMV antiviral: human cytomegalovirus inhibition; HFF cells, HCMV-luciferase reporter, 72 h; active compounds read low; activity change, negative = inhibition, % at 57.5 µM; 410,000 compounds, 4.5% hits; in the data active = activity change below about -60%; inconclusive = no clear call, values can overlap the other calls; inactive = above about -39%
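Compounds were evaluated in HFFs infected with an HCMV luciferase reporter virus (MOI 1 PFU/cell). Luciferase in lysates collected 72 h post infection served as the replication measure.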
HCV inh: HCV inhibition | Huh7.5.1 HCVcc-Cre infection, luciferase reporter, 44 h | Potency, µM (series often up to 41.8 µM), for inactives: at the highest dose activity change, negative = inhibition, usual class: inhibitors | 340,000 compounds, 3.4% hits; also: potency is read from the fitted curve at half-maximal effect
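Compounds are dispensed onto cells plated 4 h earlier at 1,000 per well, with HCVcc-Cre virus (about 0.5 moi) added next. Following 44 h of culture, luminescent signal is measured for 15 sec after 15 min with substrate at room temperature.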
Pf growth 96h: inhibits malaria parasite growth, 96 h; 320,000 compounds, 6.9% hits; P. falciparum luciferase reporter growth, 96 h; Potency, µM (highest dose often 28.7 µM), without a hit: at the top dose activity change, negative = inhibition, most hits filed as inhibitors; AID 504834; also: potency is read from the fitted curve at half-maximal effect
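Two-generation exposure (96 h) targets delayed-death phenotype. Reporter parasites carrying integrated firefly luciferase, in red cells at 2% hematocrit and 0.05% parasitemia final, kept at 37 C, 5% CO2; luminescence loss indicates inhibition.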
An asterisk follows results filed as active; ! = not confirmed by another sample; [ ] = another dose, or the depositor's remark. Unless noted, calls follow the shape of the dose curve; as a rule, active = well fitted inhibition curve with a large enough effect; inconclusive = small, poorly fitted or top-dose-only effect, or another doubt; inactive = no such curve, though single readings can be large or run the other way. % is scaled to controls: 0 for no effect and ±100 for the full control effect.

Screening Cc1ccc(-c2onc(C)c2C)cc1S(=O)(=O)NC1CCC(C)CC1 (centres undefined) returned HCMV antiviral -67*.
For COc1ccc(-c2coc3c(C(=O)NCCN4CCOCC4)cccc23)c(C)c1 the results were HCMV antiviral -32.
For O=C(COC(=O)COc1ccccc1[N+](=O)[O-])NC1CCCC1 the results were Pf growth 48h -8%, HCMV antiviral -27, HCV inh 1% and Pf growth 96h 13%.
Screening CC(=O)N1CCCN(Cc2cn(-c3cc(C)ccc3C)nc2-c2ccccc2)CC1 returned Pf growth 48h 17µM*, HCMV antiviral 9, HCV inh -10% and Pf growth 96h -18%.
CCC(C)(C)NC(=O)C(c1cccn1C)N(Cc1ccc(OC)cc1)C(=O)Cn1nnc2ccccc21 (centres undefined) was read as Pf growth 48h 9.3µM*, HCMV antiviral -23, HCV inh 3% and Pf growth 96h inconclusive.
O=C(NCc1ccccc1)C(Nc1ccccc1)c1ccccc1F (centres undefined) was read as HCMV antiviral -8.
For Cc1ccc(C(C)C)c(OCC(O)CNC2CCCC2)c1 (centres undefined) the results were Pf growth 48h 5.2µM*, HCMV antiviral -6, HCV inh 1% and Pf growth 96h -15%.
Screening COc1ccc(C(=O)CC(=O)Nc2ccc([N+](=O)[O-])cc2)cc1 returned Pf growth 48h -18%, HCMV antiviral inconclusive, HCV inh 11µM* and Pf growth 96h inconclusive.
For CCOc1ccccc1NC(=O)c1cc(S(=O)(=O)N2CCOCC2)cn1C the results were HCMV antiviral -15.
`COc1cccc2c(C)cc(N3CCCCCC3)nc12` gave Pf growth 48h inconclusive, HCMV antiviral -15, HCV inh 1% and Pf growth 96h inconclusive.
Screening Cc1ccc2c(=O)cc(C(=O)Nc3ccc(S(=O)(=O)N4CCCCCC4)cc3)oc2c1 returned HCMV antiviral 6.
For CCN(CC)CCNC(=O)c1ccc2c(c1)N(Cc1ccccc1)C(=O)c1ccccc1S2=O (centres undefined) the results were HCMV antiviral -70*.
CCCNC(=O)CCCCn1c(=S)[nH]c2c([nH]c3ccc(OC)cc32)c1=O was read as Pf growth 48h 198%, HCMV antiviral -3, HCV inh 4% and Pf growth 96h -1%.
`CN(c1ccccc1)S(=O)(=O)c1cccc(NC(=O)Cc2n[nH]c(=O)c3ccccc23)c1` gave Pf growth 48h inconclusive, HCMV antiviral inconclusive, HCV inh 10µM* and Pf growth 96h inconclusive.
CN(C(=O)c1ccc(-c2nn(C)c(=O)c3ccccc23)cc1)C1CCCCC1 was read as Pf growth 48h 12µM*, HCMV antiviral -38, HCV inh inconclusive and Pf growth 96h 13%.
CCC1CCCCN1C(=O)CSc1n[nH]c(-c2ccccc2)n1 (centres undefined) was read as HCMV antiviral 53.
Screening Cc1cccc(C(c2sc3nc(-c4ccco4)nn3c2O)N2CCOCC2)c1 (centres undefined) returned HCMV antiviral 15.
COc1ccc(CC(=O)Nc2ccccc2N2CCCC2)cc1OC was read as Pf growth 48h inconclusive, HCMV antiviral -22, HCV inh -27% and Pf growth 96h -16%.
For Cc1cc(C)nc(-n2nc(C)c3c2NC(=O)CC3c2cccc(O)c2)n1 (centres undefined) the results were HCMV antiviral 8.
`Cc1cc(NCCCn2ccnc2)n2nc(-c3ccc(F)cc3)cc2n1` gave Pf growth 48h 4.1µM*, HCMV antiviral 96, HCV inh inconclusive and Pf growth 96h -4%[5.75 µM].
`Cc1ccc2cc(CN(CCN3CCOCC3)C(=O)NCc3ccccc3)c(=O)[nH]c2c1C` gave Pf growth 48h inconclusive, HCMV antiviral -21, HCV inh 15% and Pf growth 96h inconclusive.
Screening CC(C)C[C@H]1CNC(=S)N1CC1CCCN1C[C@H](Cc1ccccc1)N1C[C@H](Cc2ccc(O)cc2)N(CC2CCCCCC2)C1=S (some centres undefined) returned HCMV antiviral -101* and HCV inh 6.3µM*.
For CCN(CC)C(=O)[C@H]1C[C@H](CC(=O)NCCCN(C)C)C(=O)N2CCc3c([nH]c4cc(-c5ccco5)ccc34)[C@]12C the results were HCMV antiviral -14 and HCV inh inconclusive.
`C=CCN=C1S/C(=C\c2ccc(Cl)cc2)C(=O)N1CC=C` gave Pf growth 48h inconclusive, HCMV antiviral -84*, HCV inh -6% and Pf growth 96h 12%.
For Cc1ccc2c(c1)N(S(=O)(=O)c1cc(-c3onc(C)c3C)ccc1C)CCO2 the results were Pf growth 48h inconclusive, HCMV antiviral -67*!, HCV inh 5µM* and Pf growth 96h inconclusive.
`CCOc1ccc(/C=N/Nc2nc(N3CCCC3)nc(N3CCCC3)n2)cc1OC` gave Pf growth 48h 10µM*, HCMV antiviral 20, HCV inh -27% and Pf growth 96h inconclusive.
Screening CCOC(=O)COc1ccc(CC)cc1C(=O)c1ccn2nc(-c3ccccc3)cc2n1 returned HCMV antiviral 20.
`CC(C)NC(=O)CSc1nc2ccccc2n1CC(=O)N1CCc2ccccc21` gave Pf growth 48h inconclusive, HCMV antiviral 38, HCV inh 9% and Pf growth 96h 13µM*.
For CCc1cc2c(-c3ccccc3)cc(=O)oc2cc1OC(C)C(=O)O (centres undefined) the results were Pf growth 48h 25%, HCMV antiviral -3, HCV inh 11% and Pf growth 96h inconclusive.
`Cc1ccc(C(=O)N/N=C(/CC(=O)c2cccs2)C(F)(F)F)cc1` gave Pf growth 48h 16%, HCMV antiviral -86*, HCV inh -24% and Pf growth 96h -19%.
`Cc1ccc(-n2c(N)c(-c3nc4ccccc4n3C)sc2=S)cc1` gave Pf growth 48h 1.5µM*, HCMV antiviral 55, HCV inh -28% and Pf growth 96h 18%.
Screening COc1ccc(/C=C2\SC(N)=NC2=O)cc1Br returned Pf growth 48h -8%, HCMV antiviral -15, HCV inh -21% and Pf growth 96h inconclusive.
Screening COc1ccccc1CNc1nc(Nc2ccccc2-n2cccn2)c2sccc2n1 returned HCMV antiviral -14.
For CCOc1ccc(-c2cc3c(=O)n(CC(=O)NCc4ccc(Cl)cc4)ccn3n2)cc1 the results were HCMV antiviral 25.
Cc1cccc(OCC(=O)Nc2nnc(S(=O)(=O)N3CCC(C)CC3)s2)c1 was read as Pf growth 48h 42%, HCMV antiviral -36, HCV inh 9% and Pf growth 96h inconclusive.
Screening Cc1cc(O)c(C(c2cccc(F)c2)N2CCC(C)CC2)c(=O)n1Cc1ccco1 (centres undefined) returned HCMV antiviral 9.
Screening CCc1ccc2[nH]c(=O)c(CN(Cc3ccccc3)C(=O)Nc3ccccc3OC)cc2c1 returned Pf growth 48h -93%, HCMV antiviral inconclusive and HCV inh 2.5µM*.
Screening O=C(Nc1ccncc1)c1cc(C2CCCCN2C(=O)CCc2ccccc2)on1 (centres undefined) returned HCMV antiviral -17.
